Experiment [1] can be described thus: P. berghei load reduction in hepatocytes – cell-based, HepG2, luciferase luminescence, HepG2 viability, primary screen (AID 624349; in the data active = parasite load remaining mostly below about 12%, no sharp cut-off; inactive = mostly above about 10%;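 note: 100% = mean of DMSO negative control wells on the same plate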). Conditions: P. berghei liver stage in HepG2, luciferase luminescence, concentration not given here; parasite load remaining: stronger effect = lower value; viability: measured here: HepG2 viability without parasites.
For experiment [2], the system named is Neuropilin-2 / VEGF-C interaction (human). The experiment in a line: small molecules blocking Neuropilin-2/VEGF-C interaction – biochemical, microplate binding format, z-score (AID 743281; call rule not given here). Conditions: microplate NRP2/VEGF-C binding assay; stronger effect = lower value.
Experiment [3] can be described thus: modulation of C. elegans fzo-1 (AID 1259413; call rule not given here;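 note: fzo-1 mutant C. elegans worms in liquid wells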). Conditions: C. elegans fzo-1 modulator screen, mean read-out; stronger effect = higher value.
Experiment [4] is described as follows: viability loss with induced miR-34 in A549 – imaging, A549 dox-inducible miR-34, nuclei and caspase counts, primary screen (AID 1347080;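 active = compounds whose cell count with miR-34 switched on is under 0.7 times the count with it off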). Conditions: A549 miR-34 inducible, Hoechst nuclei count, 48 h.
Experiment [5] is described as follows: MELAS cybrid and Rieske KO viability enhancers – cell-based, MELAS cybrids, Rieske KO mouse fibroblasts, CellTiter-Glo, primary screen (AID 1508586;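 active = mean z-score across replicates of 1.96 or higher in either the MELAS or the Rieske mutant cell line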;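 note: z relative to plate mean and SD of compound and empty wells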). Conditions: low glucose. A general note: In ATP-based viability assays light output follows the ATP content of the culture.
A short description of experiment [6]: galactose survival enhancers in mitochondrial complex I cybrids – cell-based, galactose medium, ATP luminescence, primary screen (AID 1645843;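 active = z-score of at least 1.8 in each of two replicates, scored against plate mean and spread of sample wells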;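 note: positive z means more ATP and so rescue of galactose-driven cybrid death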). Conditions: complex I mutant cybrid cells, 72 h, stronger effect = higher value.
The subject of experiment [7] is F380Y. The experiment can be described thus: BK channel mutant inhibitors and activators – cell-based, U2OS BacMam, thallium flux, beta subunits, selectivity assay, profiling panel (AID 1259406).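 Note: initial slope of Thallos dye fluorescence rise after thallium is added; log ratio against the mean of 0.3% DMSO vehicle wells on the same plate.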 Conditions: U2OS BacMam BK variants, at 30 µM.
Experiment [8] relates to F380Y/beta1. The experiment is described as above. Conditions: U2OS BacMam BK variants, at 30 µM.
In experiment [9] the test system is F380Y/beta2Delta. The experiment is described as above. Conditions: U2OS BacMam BK variants, at 30 µM.
In experiment [10] the test system is F380Y/beta4. The description is as above. Conditions: U2OS BacMam BK variants, at 30 µM.
Experiment [11] has as its target Calcium-activated potassium channel subunit alpha-1 (Homo sapiens) + Leucine-rich repeat-containing protein 26 (Homo sapiens) (UniProt Q12791+Q2I0M4). Described as above. The following applies: U2OS BacMam BK variants, F380Y/Slo1WT/gamma1, at 30 µM.
Experiment [12] has as its system R275C. The experiment is described as above. Conditions: U2OS BacMam BK variants, at 30 µM.
Experiment [13] deals with R275C/beta1. Described as above. Conditions: U2OS BacMam BK variants, at 30 µM.
Experiment [14] concerns R275C/beta2Delta. The description is as above. The following applies: U2OS BacMam BK variants, at 30 µM.
The test system of experiment [15] is R275C/beta4. Described as above. The following applies: U2OS BacMam BK variants, at 30 µM.
The subject of experiment [16] is R275C/Slo1WT/beta2. Described as above. Conditions: U2OS BacMam BK variants, at 30 µM.
The nature of experiment [17]: signal quenchers or enhancers, Cy5 substrate/SSB – biochemical, NIH Clinical Collection, E. coli SSB, artefact control for HCV NS3 helicase inhibitor project (AID 743268; call rule not given here). Conditions: Cy5-oligo bound E. coli SSB, fluorescence interference.
Experiment [18] concerns Hepatitis C virus NS3 helicase. The experiment in a line: blockers of NS3h binding to DNA – biochemical, fluorescence polarization, NIH Clinical Collection, primary screen (AID 743270; call rule not given here). Conditions: NS3 helicase binding to Cy5-dT15 DNA, stronger effect = higher value, concentration not given here. For orientation: Polarisation of emitted light reports the rotation of a fluorescent probe.

Experiment [19] addresses Single-stranded DNA-binding protein (Escherichia coli (strain K12)) (UniProt P0AGE0). The experiment can be described thus: SSB-ssDNA binding inhibitors – biochemical, fluorescence polarization, NIH Clinical Collection, counter-screen for HCV NS3 helicase inhibitor project (AID 743271; in the data active = inhibition above about 28%). Conditions: E. coli SSB-DNA binding, stronger effect = higher value, concentration not given here.

Experiment [20] is described as follows: compounds distorting NS3 helicase fluorescence signal – biochemical, NIH Clinical Collection, artefact control for HCV NS3 helicase inhibitor project (AID 743272; call rule not given here;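 note: HCV NS3 helicase with a Cy5 labelled single stranded DNA probe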). Conditions: fluorescence interference counterscreen, HCV NS3 helicase assay; stronger effect = lower value. A general note: A counterscreen serves to expose hits that act by an unwanted route or on another target.

[21] abbreviates: stronger effect = lower value, cell number ratio, induced over uninduced.
[22] abbreviates: measured here: relative caspase fold change +Dox/-Dox.
Setting [23] is: measured here: total cells with miR-34 induction, stronger effect = lower value.
Where [24] appears, read: measured here: total cells without miR-34 induction.
Setting [25] is: MELAS cybrid survival, CellTiter-Glo 48 h, stronger effect = higher value.
The mark [26] stands for this setting: Rieske KO mouse fibroblast survival, CellTiter-Glo 72 h.

This note sets out measurements from PubChem BioAssay.

Values joined by “and” are separate entries in the source; they are usually repeats but may differ in a detail not shown here. Equal entries are not always repeated. Active and inactive are the calls of the source.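 Rule for the calls, unless noted: active = thallium flux through the channel raised or lowered by more than 3 SD from vehicle-only wells, actives on both sides; inactive = the rest.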

Chain of Calcium-activated potassium channel subunit alpha-1 (Homo sapiens) + Leucine-rich repeat-containing protein 26 (Homo sapiens) (Q2I0M4 whole entry, looked up, one chain of several): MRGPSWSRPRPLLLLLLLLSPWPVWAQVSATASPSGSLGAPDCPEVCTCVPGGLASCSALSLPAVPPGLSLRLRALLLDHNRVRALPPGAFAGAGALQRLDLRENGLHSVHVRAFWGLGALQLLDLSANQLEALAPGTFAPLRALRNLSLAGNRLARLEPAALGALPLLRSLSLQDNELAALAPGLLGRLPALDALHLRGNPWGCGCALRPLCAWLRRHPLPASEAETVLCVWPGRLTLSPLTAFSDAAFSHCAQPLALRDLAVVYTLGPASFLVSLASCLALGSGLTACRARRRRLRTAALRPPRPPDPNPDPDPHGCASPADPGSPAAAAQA

Consider `Nc1ccn([C@@H]2CS[C@H](CO)O2)c(=O)n1`, for which the parasite load remaining in [1] was 60.8% (inactive) and 120% (inactive). Moreover, the viability – broadly, a read-out of living cells in per cent, often relative to untreated cells – in experiment [1] is 121% and 70.7%. The z-score was 0.62 (inactive) in [2], -0.0861 (inactive) in experiment [5] (setting [25]), 0.0484 in [5] (setting [26]) and 1.21 (inactive) in [6]. Besides, the mean signal in experiment [3] was 246 (inactive). Besides, the fold change in experiment [4] (setting [21]) is 0.962 (inactive); in experiment [4] (setting [22]), 1.73. Further, the cell count in experiment [4] (setting [23]) was 10700; in experiment [4] (setting [24]) it was 11100. The log fold change Tl+ flux in experiment [7] is 0.00141 (inactive) and 0.0147 (inactive); in experiment [8] it was -0.0646 (inactive) and -0.0414 (inactive); in experiment [9] it was -0.00742 (inactive) and 0.0531 (inactive); in experiment [10] it was -0.0496 (inactive) and -0.00739 (inactive); in experiment [11] it was 0.0127 (inactive) and 0.0118 (inactive); in experiment [12], -0.0937 (inactive) and 0.0141 (inactive). The log fold change Tl+ flux in [13] was -0.00105 (inactive) and 0.0176 (inactive); in experiment [14] it was 0.0208 (inactive) and -0.0112 (inactive); in [15] it was 0.00653 (inactive) and -0.00304 (inactive); in experiment [16], 0.00916 (inactive) and -0.0234 (inactive).
As to `COC(=O)Nc1nc2ccc(C(=O)c3ccc(F)cc3)cc2[nH]1`, in experiment [1], the parasite load remaining is 68.5% (inactive) and 34.2% (inactive). In addition, the viability in experiment [1] was 85.5% and 74.5%. In addition, the fluorescence ratio was 1.06 (inactive) in experiment [17] and 0.95 (inactive) in [20]. Further, the inhibition (commonly the relative decrease from the control value, in per cent) is -1.19% (inactive) in [18] and -0.87% (inactive) in [19]. Further, the z-score was 0.511 (inactive) in experiment [2]; -2.49 (inactive) and -1.97 (inactive) in [5] (setting [25]); 1.69 and 0.533 in experiment [5] (setting [26]); -1.28 (inactive) and -0.83 (inactive) in experiment [6]. Also, the mean signal in experiment [3] is 249 (inactive). The fold change in experiment [4] (setting [21]) was 1.22 (inactive) and 1.03 (inactive); in experiment [4] (setting [22]), 1.31 and 0.65. The cell count was 1820 and 2010 in experiment [4] (setting [23]); 1490 and 1950 in experiment [4] (setting [24]). In addition, the log fold change Tl+ flux is -0.0412 (inactive) in experiment [7]; 0.0196 (inactive) in experiment [8]; -0.0407 (inactive) in experiment [9]; -0.0852 (inactive) in experiment [10]; 0.00265 (inactive) in experiment [11]; -0.0283 (inactive) in experiment [12]. In addition, the log fold change Tl+ flux in experiment [13] was -0.0436 (inactive); in [14] it was -0.052 (inactive); in experiment [15], 0.0237 (inactive); in [16], 0.00461 (inactive).
As for `NC(Cc1cc(I)c(Oc2ccc(O)c(I)c2)c(I)c1)C(=O)O` (stereo not given), the parasite load remaining in [1] is 39.9% (inactive). Besides, the viability in experiment [1] worked out at 106%. In addition, the fluorescence ratio in experiment [17] is 0.99 (inactive); in [20], 0.92 (inactive). Moreover, the inhibition in [18] was -1.36% (inactive); in experiment [19], 1.81% (inactive). Further, the mean signal in experiment [3] was 230 (inactive). The fold change in experiment [4] (setting [21]) was 0.986 (inactive) and 0.874 (inactive); in experiment [4] (setting [22]), 1.58 and 0.636. Besides, the cell count was 9780 and 7770 in [4] (setting [23]); 9910 and 8890 in experiment [4] (setting [24]). The values for the z-score in [5] (setting [25]), in [5] (setting [26]) and in [6] were -0.101 (inactive), 0.0136 and -1.5 (inactive), respectively. The log fold change Tl+ flux in experiment [7] was 0.0253 (inactive); in experiment [8], 0.112 (inactive); in experiment [9] it was 0.058 (inactive); in experiment [10], 0.107 (active); in experiment [11], 0.0742 (inactive); in experiment [12] it was 0.047 (inactive). In addition, the log fold change Tl+ flux in experiment [13] was 0.0451 (inactive); in experiment [14] it was 0.136 (active); in [15], 0.254 (active); in [16] it was -0.125 (active).
